Compound activity: PubChem BioAssay, Broad Institute
miR-122 sensor = blocks miR-122 activity in Huh7 sensor cells. Huh7 miR-122 Renilla luciferase sensor, 48 h; neutral wells = 0, positive control = 100. activation (reporter increase), % at 12.5 µM. 0.3% of 340,000 active. AID 602342;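 active = mean replicate activation score at least 90 and every replicate individually at or above 90; inconclusive = only one of the two criteria met; inactive = neither criterion met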;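 also: higher luciferase means less miR-122 activity so hits act as miR-122 inhibitors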
DENV2 CPE rescue = inhibitors of DENV2 cytopathic effect; AID 651640; DENV2-infected cells, cytopathic effect rescue, plate reader; CPE inhibition, % at 9.99 µM; 1.7% of 350,000 active; in the data active = CPE inhibition above about 20%, passing the limit was not always enough; inconclusive = no clear call, values can overlap the other calls; tested in BHK-21 cells
PvdQ inh = P. aeruginosa PvdQ acylase inhibition | inhibition, % at 10 µM | purified PvdQ acylase, fluorescence plate reader | 0.063% of 340,000 active; in the data active = inhibition above about 30%, passing the limit was not always enough; inconclusive = no clear call, values can overlap the other calls
C2C12 statin = suppressors of simvastatin-induced myotoxicity in C2C12 myotubes. AID 602340. ATP luminescence, 48 h; scaled: DMSO 0, geranylgeraniol control 100. rescue of ATP level, % at 7.49 µM. 0.78% of 330,000 active;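 active = mean ATP rescue above about 67%, or every replicate alone reaching that limit, limit read from the data, passing the limit was not always enough; inconclusive = no clear call, values can overlap the other calls; inactive = mean under the limit and some replicate under it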;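 also: myotubes were challenged with 10 µM simvastatin during compound exposure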
PGC1a acetyl inh = modulators of PGC1a acetylation | U2OS PGC1a acetylation, AlphaScreen anti-acetyl-lysine; with virally co-expressed GCN5 acetyltransferase | inhibition, % at 15.6 µM | 0.17% of 350,000 active | AID 651687;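 active = every replicate shows inhibition of at least 40%; inconclusive = mean inhibition at least 40% but some replicate below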
Large screens that a line does not name were inactive; [ ] = remark or other dose. The list is not random: actives were taken first. Their share in the collection is about 2.2%.

C[C@@H]1CN([C@H](C)CO)C(=O)Cc2cc(NC(=O)CCC(F)(F)F)ccc2O[C@H]1CN(C)Cc1ccc(C(=O)Nc2ccccc2N)cc1	none (no result: miR-122 sensor, PvdQ inh, C2C12 statin)
O=c1cc(/C=C/c2ccccc2)oc2ccccc12	C2C12 statin 138 (no result: DENV2 CPE rescue)
O=C(C[C@H]1CC[C@@H]2[C@H](COC[C@H](O)CN2C(=O)Cc2ccccc2)O1)NC1CCCC1	DENV2 CPE rescue 88 (no result: PvdQ inh)
N#Cc1cncc(C#Cc2ccccc2)c1	none (no result: miR-122 sensor, PGC1a acetyl inh)
O=C(Cc1ccccc1)N1CC(=O)N2[C@@H](CO)[C@H](c3ccc(C#Cc4ccccc4)cc3)[C@@H]2C1	DENV2 CPE rescue 24 (no result: miR-122 sensor, PvdQ inh, C2C12 statin)
O=C(Nc1ccc(C(=O)N2CCN(c3ccncc3)CC2)cc1)c1ccc(Br)o1	DENV2 CPE rescue 23.2 (no result: miR-122 sensor, PvdQ inh, C2C12 statin, PGC1a acetyl inh)
O=C(CS(=O)c1ccccc1[N+](=O)[O-])Oc1ccc(Br)cc1 (centres undefined)	none (no result: miR-122 sensor, C2C12 statin)
O=[N+]([O-])c1ccc(N/N=C/c2cccc(O)c2O)cc1	C2C12 statin 92 (no result: miR-122 sensor, PGC1a acetyl inh)
CCOc1ccccc1CN(Cc1ccco1)S(=O)(=O)c1ccc(-n2cnnn2)c(OC)c1	miR-122 sensor 138 (no result: DENV2 CPE rescue)
CCOC(=O)c1ccc(NC(=O)C2=C(C)Nc3nc(CCCO)nn3C2c2cccc(C)c2)cc1 (centres undefined)	DENV2 CPE rescue 73.4 (no result: miR-122 sensor, PGC1a acetyl inh)
O=C(c1cccc(F)c1)N1CC2(C1)[C@H](c1ccccc1)[C@H](CO)N2Cc1ccccn1	none (no result: miR-122 sensor, PvdQ inh, C2C12 statin)
CN1C(=O)c2cc(NC(=O)Nc3ccccc3)ccc2OC[C@@H]2O[C@@H](CC(=O)O)CC[C@@H]21	DENV2 CPE rescue 56.6 (no result: miR-122 sensor, PvdQ inh, PGC1a acetyl inh)
COc1cccc(NC(=O)CCCN2C(=O)C3CC=CCC3C2=O)c1 (centres undefined)	none (no result: miR-122 sensor, C2C12 statin, PGC1a acetyl inh)
COCCCNCCCCOc1cccc(Br)c1	none (no result: C2C12 statin, PGC1a acetyl inh)
C[C@@H]1CN([C@H](C)CO)C(=O)c2cccc(NC(=O)Nc3ccc(F)cc3)c2O[C@H]1CN(C)Cc1ccc(C(F)(F)F)cc1	miR-122 sensor 165[16.7 µM] (no result: DENV2 CPE rescue, PvdQ inh)
CCCC#Cc1ccc2c(c1)O[C@H](CN(C)C(=O)c1cnccn1)[C@@H](C)CN([C@H](C)CO)S2(=O)=O	DENV2 CPE rescue inconclusive (no result: PvdQ inh)
Cc1cc(NC(=O)COc2cccc(Oc3ccccc3)c2)no1	none (no result: DENV2 CPE rescue)
C[C@@H]1CN([C@H](C)CO)C(=O)c2cc(NC(=O)Nc3ccc(F)cc3)ccc2O[C@@H](C)CCCCO[C@H]1CN(C)Cc1ccc2c(c1)OCO2	none (no result: PvdQ inh)
Cc1[nH]c2ccccc2c1C(=O)CSC(=S)N1CCN(C)CC1	DENV2 CPE rescue 55 (no result: C2C12 statin)
Cc1ccc(C)c(S(=O)(=O)N/N=C/c2ccc(F)cc2)c1	none (no result: miR-122 sensor, C2C12 statin, PGC1a acetyl inh)
CC(Sc1nnc(-c2ccccc2F)n1C)C(=O)NC1CCCCC1 (centres undefined)	PvdQ inh 30
Cc1noc(C)c1C(=O)N(C)C[C@H]1OCc2ccccc2-c2c(n(C)c3ccccc23)C(=O)N([C@H](C)CO)C[C@@H]1C	none (no result: miR-122 sensor, PvdQ inh, C2C12 statin)
CN1CCN(S(=O)(=O)c2ccc(Cl)cc2)CC1	DENV2 CPE rescue inconclusive
Nc1nc(F)nc2c1ncn2[C@@H]1O[C@H](CO)[C@@H](O)[C@H]1O	PGC1a acetyl inh 83
C[C@H](CO)N1C[C@H](C)[C@@H](CN(C)Cc2ccc3c(c2)OCO3)Oc2ccc(NS(=O)(=O)c3ccc(F)cc3)cc2CC1=O	C2C12 statin 150 (no result: PvdQ inh)
C[C@@H]1CN([C@H](C)CO)C(=O)Cc2cc(NC(=O)Cc3cn(C)c4ccccc34)ccc2O[C@H]1CN(C)Cc1ccc2c(c1)OCO2	DENV2 CPE rescue 51, C2C12 statin 79 (no result: PvdQ inh)
CCOC(=O)n1c(=O)n(Cc2ccccc2)c2ccccc21	none (no result: DENV2 CPE rescue, C2C12 statin)
CC1(Oc2cccc(F)c2)CCN(Cc2csc3ccccc23)C1 (centres undefined)	DENV2 CPE rescue inconclusive (no result: PvdQ inh)
CCCNC(=O)C[C@H]1CC[C@H]2[C@H](COc3ccc(NC(=O)c4cccc(OC)c4)cc3C(=O)N2C)O1	none (no result: PvdQ inh)
COc1ccc(S(=O)(=O)N[C@H]2CC[C@@H](CC(=O)N3CCC(Cc4ccccc4)CC3)O[C@@H]2CO)cc1	none (no result: miR-122 sensor, PvdQ inh)
CC(=O)Nc1ccc2c(c1)C(=O)N(C)[C@H]1CC[C@H](CC(=O)NCC3CCCCC3)O[C@@H]1CO2	none (no result: PvdQ inh)
CO[C@H]1CN(C)C(=O)c2cc(NS(C)(=O)=O)ccc2OC[C@@H](C)N(C(=O)C2CCCCC2)C[C@@H]1C	none (no result: PvdQ inh, PGC1a acetyl inh)
CO[C@@H]1CN(C)C(=O)c2ccc(NS(=O)(=O)c3ccccc3F)cc2OC[C@@H](C)NC[C@@H]1C	none (no result: miR-122 sensor, PvdQ inh, C2C12 statin)
Cc1cccc(NC(=O)NC(C)CCc2ccccc2)c1 (centres undefined)	none
COc1ccc(N2CCN(C(c3cc(OC)ccc3OC)c3nnnn3CC3CCCO3)CC2)cc1 (centres undefined)	C2C12 statin 79.0 (no result: DENV2 CPE rescue)
C[C@@H]1CCCCO[C@H](CN(C)C(=O)Nc2ccccc2)[C@H](C)CN([C@H](C)CO)C(=O)c2cc(NS(=O)(=O)c3cn(C)cn3)ccc2O1	none (no result: PvdQ inh, C2C12 statin)
O=C(Nc1cc(F)ccc1F)N1CCCCN2[C@@H](CO)[C@H](c3ccc(-c4ccccc4)cc3)[C@@H]2C1	none (no result: PvdQ inh, C2C12 statin)
Nc1nnc(CC(=O)N/N=C/c2ccccc2OCc2ccccc2F)s1	none (no result: miR-122 sensor, C2C12 statin, PGC1a acetyl inh)
O=C(C1CCCCC1)N1C[C@H]2[C@@H](c3ccccc31)[C@@H](CO)N2C(=O)c1ccccc1	miR-122 sensor 260[16.7 µM] (no result: PvdQ inh)
CCC(C(=O)N(C(C)C)C(C)C)c1ccccc1 (centres undefined)	C2C12 statin 130
O=C(Nc1ccccc1F)N1CCCCN2[C@H](CO)[C@H](c3ccc(-c4cccnc4)cc3)[C@H]2C1	DENV2 CPE rescue 26.9 (no result: PvdQ inh, C2C12 statin)
Cc1ccc(-n2nnc(-c3nccs3)n2)cc1	miR-122 sensor 100
CO[C@@H]1CN(C)C(=O)c2cc(NC(=O)C3CCCC3)ccc2OC[C@H](C)N(C(=O)CC2CC2)C[C@H]1C	none (no result: PvdQ inh)
COc1ccc(CNS(=O)(=O)c2ccc3c(c2)CCN3C(=O)C2CCC2)cc1	C2C12 statin 112.8
C[C@@H]1CN([C@H](C)CO)C(=O)c2cccc(NC(=O)c3cnccn3)c2O[C@@H]1CN(C)C	none (no result: PvdQ inh)
